# Assays:
# Test in all cases: fluorescence anisotropy; 10 mM Tris-HEPES pH 7.5, 8% Ficoll, 0.05% NP-40, 135 mM KCl, 15 mM NaCl, 1 mM DTT, 0.1 mg/mL BSA; 2 nM DNA or 3 nM RNA; low values mean tight binding
# Details in all cases: protein: recombinant; tags: N-terminal His6 and thrombin site, not removed; label: FAM; only (+) strand given; dsDNA, one strand shown
# [1] = target: Sox2-HMG (His6 retained) E78A (Homo sapiens, UniProt P48431 38-121, E78A)
# How it was run: (§1)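 Alanine-substituted Sox2-HMG domains were made by site-directed mutagenesis and Ni-NTA purified with the His6 tag retained. They were titrated against 2 nM fluorescein-labeled DNA or 3 nM fluorescein-labeled RNA in Tris-HEPES pH 7.5 binding buffer for at least 1 h. Polarization was read on a CLARIOstar, with triplicate titrations each read three times. Dissociation constants were fit in Kaleidagraph and expressed as the mutant-to-wild-type ratio.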
# [2] = target: Sox2-HMG (His6 retained) S72A (Homo sapiens, UniProt P48431 38-121, S72A)
# Sequence of Sox2-HMG (His6 retained) S72A (P48431 other isoform, or with tags, fused parts or gaps S72A | S72A S72A): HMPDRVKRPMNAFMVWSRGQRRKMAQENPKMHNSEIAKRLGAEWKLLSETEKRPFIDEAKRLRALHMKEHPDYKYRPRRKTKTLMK
# How it was run: as §1
# [3] = target: Sox2-HMG (His6 retained) E104A (Homo sapiens, UniProt P48431 38-121, E104A)
# Sequence of Sox2-HMG (His6 retained) E104A (P48431 other isoform, or with tags, fused parts or gaps E104A | E104A E104A): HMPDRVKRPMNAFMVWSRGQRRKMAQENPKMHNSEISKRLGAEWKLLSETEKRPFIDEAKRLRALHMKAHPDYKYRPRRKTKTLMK
# How it was run: as §1
# [4] = target: Sox2-HMG (His6 retained) K58A (Homo sapiens, UniProt P48431 38-121, K58A)
# Sequence of Sox2-HMG (His6 retained) K58A (P48431 other isoform, or with tags, fused parts or gaps K58A | K58A K58A): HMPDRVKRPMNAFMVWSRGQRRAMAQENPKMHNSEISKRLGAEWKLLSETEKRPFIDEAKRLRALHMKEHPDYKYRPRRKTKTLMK
# How it was run: as §1
# [5] = target: Sox2-HMG (His6 retained) H67A (Homo sapiens, UniProt P48431 38-121, H67A)
# Sequence of Sox2-HMG (His6 retained) H67A (P48431 other isoform, or with tags, fused parts or gaps H67A | H67A H67A): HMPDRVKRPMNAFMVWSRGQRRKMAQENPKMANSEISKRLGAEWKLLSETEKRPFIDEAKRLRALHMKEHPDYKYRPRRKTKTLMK
# How it was run: as §1
# [6] = target: Sox2-HMG (His6 retained) K42A (Homo sapiens, UniProt P48431 38-121, K42A)
# Sequence of Sox2-HMG (His6 retained) K42A (P48431 other isoform, or with tags, fused parts or gaps K42A | K42A K42A): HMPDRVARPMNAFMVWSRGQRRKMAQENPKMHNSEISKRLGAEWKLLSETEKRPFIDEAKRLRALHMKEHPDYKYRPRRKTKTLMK
# How it was run: as §1
# [7] = target: Sox2-HMG (His6 retained) M45A (Homo sapiens, UniProt P48431 38-121, M45A)
# Sequence of Sox2-HMG (His6 retained) M45A (P48431 other isoform, or with tags, fused parts or gaps M45A | M45A M45A): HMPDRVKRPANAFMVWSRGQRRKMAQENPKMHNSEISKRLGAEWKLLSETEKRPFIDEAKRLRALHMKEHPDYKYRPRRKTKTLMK
# How it was run: as §1
# [8] = target: Sox2-HMG (His6 retained) N63A (Homo sapiens, UniProt P48431 38-121, N63A)
# Sequence of Sox2-HMG (His6 retained) N63A (P48431 other isoform, or with tags, fused parts or gaps N63A | N63A N63A): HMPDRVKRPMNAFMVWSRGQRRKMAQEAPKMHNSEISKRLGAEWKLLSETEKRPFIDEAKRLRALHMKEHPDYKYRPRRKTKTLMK
# How it was run: as §1
# [9] = target: Sox2-HMG (His6 retained) K115A (Homo sapiens, UniProt P48431 38-121, K115A)
# Sequence of Sox2-HMG (His6 retained) K115A (P48431 other isoform, or with tags, fused parts or gaps K115A | K115A K115A): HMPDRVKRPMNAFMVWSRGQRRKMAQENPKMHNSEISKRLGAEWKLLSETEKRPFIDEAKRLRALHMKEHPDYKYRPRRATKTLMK
# How it was run: as §1
# [10] = target: Sox2-HMG (His6 retained) E70A (Homo sapiens, UniProt P48431 38-121, E70A)
# How it was run: as §1
# [11] = target: Sox2-HMG (His6 retained) K87A (Homo sapiens, UniProt P48431 38-121, K87A)
# Sequence of Sox2-HMG (His6 retained) K87A (P48431 other isoform, or with tags, fused parts or gaps K87A | K87A K87A): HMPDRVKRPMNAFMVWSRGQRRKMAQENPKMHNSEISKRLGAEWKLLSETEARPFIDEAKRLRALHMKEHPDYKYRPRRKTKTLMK
# How it was run: as §1
# [12] = target: Sox2-HMG (His6 retained) W79A (Homo sapiens, UniProt P48431 38-121, W79A)
# How it was run: as §1
# [13] = target: Sox2-HMG (His6 retained) E62A (Homo sapiens, UniProt P48431 38-121, E62A)
# Sequence of Sox2-HMG (His6 retained) E62A (P48431 other isoform, or with tags, fused parts or gaps E62A | E62A E62A): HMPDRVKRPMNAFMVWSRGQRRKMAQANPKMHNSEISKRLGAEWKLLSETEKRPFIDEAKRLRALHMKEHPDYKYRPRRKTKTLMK
# How it was run: as §1
# [14] = target: Sox2-HMG (His6 retained) R114A (Homo sapiens, UniProt P48431 38-121, R114A)
# Sequence of Sox2-HMG (His6 retained) R114A (P48431 other isoform, or with tags, fused parts or gaps R114A | R114A R114A): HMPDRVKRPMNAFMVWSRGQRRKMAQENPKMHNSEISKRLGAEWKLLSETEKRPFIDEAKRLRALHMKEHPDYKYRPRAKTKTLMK
# How it was run: as §1
# [15] = target: Sox2-HMG (His6 retained) S69A (Homo sapiens, UniProt P48431 38-121, S69A)
# Sequence of Sox2-HMG (His6 retained) S69A (P48431 other isoform, or with tags, fused parts or gaps S69A | S69A S69A): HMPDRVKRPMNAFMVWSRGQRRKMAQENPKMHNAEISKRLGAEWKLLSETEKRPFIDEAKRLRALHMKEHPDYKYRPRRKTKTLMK
# How it was run: as §1
# [16] = target: Sox2-HMG (His6 retained) R96A (Homo sapiens, UniProt P48431 38-121, R96A)
# Sequence of Sox2-HMG (His6 retained) R96A (P48431 other isoform, or with tags, fused parts or gaps R96A | R96A R96A): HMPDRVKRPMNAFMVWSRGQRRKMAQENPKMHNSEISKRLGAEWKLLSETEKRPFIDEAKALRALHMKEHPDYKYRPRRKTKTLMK
# How it was run: as §1
# [17] = target: Sox2-HMG (His6 retained) R40A (Homo sapiens, UniProt P48431 38-121, R40A)
# Sequence of Sox2-HMG (His6 retained) R40A (P48431 other isoform, or with tags, fused parts or gaps R40A | R40A R40A): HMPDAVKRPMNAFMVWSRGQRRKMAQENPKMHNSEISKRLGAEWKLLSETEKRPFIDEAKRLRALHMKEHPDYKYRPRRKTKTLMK
# How it was run: as §1
# [18] = target: Sox2-HMG (His6 retained) W51A (Homo sapiens, UniProt P48431 38-121, W51A)
# Sequence of Sox2-HMG (His6 retained) W51A (P48431 other isoform, or with tags, fused parts or gaps W51A | W51A W51A): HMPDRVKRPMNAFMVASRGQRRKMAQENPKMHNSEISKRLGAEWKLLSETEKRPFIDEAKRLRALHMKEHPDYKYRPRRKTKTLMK
# How it was run: as §1
# [19] = target: Sox2-HMG (His6 retained) S83A (Homo sapiens, UniProt P48431 38-121, S83A)
# Sequence of Sox2-HMG (His6 retained) S83A (P48431 other isoform, or with tags, fused parts or gaps S83A | S83A S83A): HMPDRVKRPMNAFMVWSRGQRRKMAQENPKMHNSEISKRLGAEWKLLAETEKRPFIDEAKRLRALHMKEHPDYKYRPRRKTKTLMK
# How it was run: as §1
# [20] = target: Sox2-HMG (His6 retained) R111A (Homo sapiens, UniProt P48431 38-121, R111A)
# Sequence of Sox2-HMG (His6 retained) R111A (P48431 other isoform, or with tags, fused parts or gaps R111A | R111A R111A): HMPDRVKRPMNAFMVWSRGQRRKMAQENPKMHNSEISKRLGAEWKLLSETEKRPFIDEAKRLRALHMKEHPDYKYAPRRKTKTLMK
# How it was run: as §1
# [21] = target: Sox2-HMG (His6 retained) E84A (Homo sapiens, UniProt P48431 38-121, E84A)
# Sequence of Sox2-HMG (His6 retained) E84A (P48431 other isoform, or with tags, fused parts or gaps E84A | E84A E84A): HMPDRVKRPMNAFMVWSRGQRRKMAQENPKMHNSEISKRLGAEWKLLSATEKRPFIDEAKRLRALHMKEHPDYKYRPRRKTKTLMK
# How it was run: as §1
# [22] = target: Sox2-HMG (His6 retained) K95A (Homo sapiens, UniProt P48431 38-121, K95A)
# Sequence of Sox2-HMG (His6 retained) K95A (P48431 other isoform, or with tags, fused parts or gaps K95A | K95A K95A): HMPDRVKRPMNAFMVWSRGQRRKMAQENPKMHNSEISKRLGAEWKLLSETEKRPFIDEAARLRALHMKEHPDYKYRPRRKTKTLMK
# How it was run: as §1
# [23] = target: Sox2-HMG (His6 retained) F48A (Homo sapiens, UniProt P48431 38-121, F48A)
# Sequence of Sox2-HMG (His6 retained) F48A (P48431 other isoform, or with tags, fused parts or gaps F48A | F48A F48A): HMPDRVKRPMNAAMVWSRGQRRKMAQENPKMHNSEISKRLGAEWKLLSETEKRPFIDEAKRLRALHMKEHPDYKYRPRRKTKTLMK
# How it was run: as §1
# [24] = target: Sox2-HMG (His6 retained) R74A (Homo sapiens, UniProt P48431 38-121, R74A)
# Sequence of Sox2-HMG (His6 retained) R74A (P48431 other isoform, or with tags, fused parts or gaps R74A | R74A R74A): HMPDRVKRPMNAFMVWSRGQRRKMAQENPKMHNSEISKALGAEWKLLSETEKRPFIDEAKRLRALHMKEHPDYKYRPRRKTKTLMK
# How it was run: as §1
# [25] = target: Sox2-HMG (His6 retained) Q61A (Homo sapiens, UniProt P48431 38-121, Q61A)
# Sequence of Sox2-HMG (His6 retained) Q61A (P48431 other isoform, or with tags, fused parts or gaps Q61A | Q61A Q61A): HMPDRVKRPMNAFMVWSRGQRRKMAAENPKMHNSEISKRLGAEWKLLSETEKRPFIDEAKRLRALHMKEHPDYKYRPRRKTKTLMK
# How it was run: as §1
# [26] = target: Sox2-HMG (His6 retained) R88A (Homo sapiens, UniProt P48431 38-121, R88A)
# Sequence of Sox2-HMG (His6 retained) R88A (P48431 other isoform, or with tags, fused parts or gaps R88A | R88A R88A): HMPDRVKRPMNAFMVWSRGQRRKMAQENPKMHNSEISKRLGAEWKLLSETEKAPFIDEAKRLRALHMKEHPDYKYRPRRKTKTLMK
# How it was run: as §1
# [27] = target: Sox2-HMG (His6 retained) K73A (Homo sapiens, UniProt P48431 38-121, K73A)
# Sequence of Sox2-HMG (His6 retained) K73A (P48431 other isoform, or with tags, fused parts or gaps K73A | K73A K73A): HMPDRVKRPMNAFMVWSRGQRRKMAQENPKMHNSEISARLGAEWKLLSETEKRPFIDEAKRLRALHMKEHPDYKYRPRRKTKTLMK
# How it was run: as §1
# [28] = target: Sox2-HMG (His6 retained) E86A (Homo sapiens, UniProt P48431 38-121, E86A)
# Sequence of Sox2-HMG (His6 retained) E86A (P48431 other isoform, or with tags, fused parts or gaps E86A | E86A E86A): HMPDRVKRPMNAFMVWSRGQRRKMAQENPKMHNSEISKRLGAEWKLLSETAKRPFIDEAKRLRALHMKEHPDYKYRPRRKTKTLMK
# How it was run: as §1
# [29] = target: Sox2-HMG (His6 retained) R53A (Homo sapiens, UniProt P48431 38-121, R53A)
# Sequence of Sox2-HMG (His6 retained) R53A (P48431 other isoform, or with tags, fused parts or gaps R53A | R53A R53A): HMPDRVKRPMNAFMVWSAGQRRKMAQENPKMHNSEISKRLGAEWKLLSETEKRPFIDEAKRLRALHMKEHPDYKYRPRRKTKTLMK
# How it was run: as §1
# [30] = target: Sox2-HMG (His6 retained) R113A (Homo sapiens, UniProt P48431 38-121, R113A)
# Sequence of Sox2-HMG (His6 retained) R113A (P48431 other isoform, or with tags, fused parts or gaps R113A | R113A R113A): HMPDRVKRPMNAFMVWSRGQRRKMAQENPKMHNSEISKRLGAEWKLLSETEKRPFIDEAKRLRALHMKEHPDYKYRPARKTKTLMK
# How it was run: as §1
# [31] = target: Sox2-HMG (His6 retained) T85A (Homo sapiens, UniProt P48431 38-121, T85A)
# Sequence of Sox2-HMG (His6 retained) T85A (P48431 other isoform, or with tags, fused parts or gaps T85A | T85A T85A): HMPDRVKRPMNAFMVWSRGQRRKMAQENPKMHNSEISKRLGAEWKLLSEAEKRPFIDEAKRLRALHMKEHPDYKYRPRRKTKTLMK
# How it was run: as §1
# [32] = target: Sox2-HMG (His6 retained) M49A (Homo sapiens, UniProt P48431 38-121, M49A)
# Sequence of Sox2-HMG (His6 retained) M49A (P48431 other isoform, or with tags, fused parts or gaps M49A | M49A M49A): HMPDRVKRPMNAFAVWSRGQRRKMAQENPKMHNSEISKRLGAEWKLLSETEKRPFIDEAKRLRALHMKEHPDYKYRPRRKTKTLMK
# How it was run: as §1
# [33] = target: Sox2-HMG (His6 retained) R56A (Homo sapiens, UniProt P48431 38-121, R56A)
# Sequence of Sox2-HMG (His6 retained) R56A (P48431 other isoform, or with tags, fused parts or gaps R56A | R56A R56A): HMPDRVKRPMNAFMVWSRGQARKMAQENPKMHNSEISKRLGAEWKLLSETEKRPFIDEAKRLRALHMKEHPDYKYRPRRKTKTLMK
# How it was run: as §1
# [34] = target: Sox2-HMG (His6 retained) K80A (Homo sapiens, UniProt P48431 38-121, K80A)
# Sequence of Sox2-HMG (His6 retained) K80A (P48431 other isoform, or with tags, fused parts or gaps K80A | K80A K80A): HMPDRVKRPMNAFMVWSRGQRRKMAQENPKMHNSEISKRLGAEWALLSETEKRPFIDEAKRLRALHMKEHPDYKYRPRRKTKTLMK
# How it was run: as §1
# [35] = target: Sox2-HMG (His6 retained) Y110A (Homo sapiens, UniProt P48431 38-121, Y110A)
# Sequence of Sox2-HMG (His6 retained) Y110A (P48431 other isoform, or with tags, fused parts or gaps Y110A | Y110A Y110A): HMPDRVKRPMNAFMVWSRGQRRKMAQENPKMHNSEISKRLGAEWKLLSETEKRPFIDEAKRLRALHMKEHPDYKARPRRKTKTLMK
# How it was run: as §1
# [36] = target: Sox2-HMG (His6 retained) K103A (Homo sapiens, UniProt P48431 38-121, K103A)
# Sequence of Sox2-HMG (His6 retained) K103A (P48431 other isoform, or with tags, fused parts or gaps K103A | K103A K103A): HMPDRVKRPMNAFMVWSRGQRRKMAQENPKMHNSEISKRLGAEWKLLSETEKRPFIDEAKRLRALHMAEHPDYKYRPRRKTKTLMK
# How it was run: as §1
# [37] = target: Sox2-HMG (His6 retained) K109A (Homo sapiens, UniProt P48431 38-121, K109A)
# Sequence of Sox2-HMG (His6 retained) K109A (P48431 other isoform, or with tags, fused parts or gaps K109A | K109A K109A): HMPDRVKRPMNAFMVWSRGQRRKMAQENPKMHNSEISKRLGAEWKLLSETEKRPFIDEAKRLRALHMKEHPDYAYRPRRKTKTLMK
# How it was run: as §1
# [38] = target: Sox2-HMG (His6 retained) R43A (Homo sapiens, UniProt P48431 38-121, R43A)
# Sequence of Sox2-HMG (His6 retained) R43A (P48431 other isoform, or with tags, fused parts or gaps R43A | R43A R43A): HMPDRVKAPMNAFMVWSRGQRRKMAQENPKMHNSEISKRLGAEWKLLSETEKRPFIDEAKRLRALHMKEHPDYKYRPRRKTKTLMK
# How it was run: as §1
# [39] = target: Sox2-HMG (His6 retained) R57A (Homo sapiens, UniProt P48431 38-121, R57A)
# Sequence of Sox2-HMG (His6 retained) R57A (P48431 other isoform, or with tags, fused parts or gaps R57A | R57A R57A): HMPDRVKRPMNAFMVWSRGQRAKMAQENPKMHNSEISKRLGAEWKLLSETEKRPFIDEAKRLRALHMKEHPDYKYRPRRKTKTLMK
# How it was run: as §1
# [40] = target: Sox2-HMG (His6 retained) R98A (Homo sapiens, UniProt P48431 38-121, R98A)
# Sequence of Sox2-HMG (His6 retained) R98A (P48431 other isoform, or with tags, fused parts or gaps R98A | R98A R98A): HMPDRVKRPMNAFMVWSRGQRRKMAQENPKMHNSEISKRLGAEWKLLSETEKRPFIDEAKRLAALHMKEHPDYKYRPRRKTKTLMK
# How it was run: as §1
# [41] = target: Sox2-HMG (His6 retained) N68A (Homo sapiens, UniProt P48431 38-121, N68A)
# Sequence of Sox2-HMG (His6 retained) N68A (P48431 other isoform, or with tags, fused parts or gaps N68A | N68A N68A): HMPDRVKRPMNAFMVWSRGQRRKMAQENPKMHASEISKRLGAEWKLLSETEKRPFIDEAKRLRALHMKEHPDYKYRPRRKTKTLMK
# How it was run: as §1
# [42] = target: Sox2-HMG (His6 retained) P112A (Homo sapiens, UniProt P48431 38-121, P112A)
# Sequence of Sox2-HMG (His6 retained) P112A (P48431 other isoform, or with tags, fused parts or gaps P112A | P112A P112A): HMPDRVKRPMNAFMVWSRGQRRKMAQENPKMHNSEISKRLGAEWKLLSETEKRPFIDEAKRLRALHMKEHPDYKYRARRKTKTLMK
# How it was run: as §1
# [43] = target: Sox2-HMG (His6 retained) N46A (Homo sapiens, UniProt P48431 38-121, N46A)
# Sequence of Sox2-HMG (His6 retained) N46A (P48431 other isoform, or with tags, fused parts or gaps N46A | N46A N46A): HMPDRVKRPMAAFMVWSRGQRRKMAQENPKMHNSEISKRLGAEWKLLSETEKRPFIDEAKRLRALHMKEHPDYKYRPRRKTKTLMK
# How it was run: as §1
# [44] = target: Sox2-HMG (His6 retained) K65A (Homo sapiens, UniProt P48431 38-121, K65A)
# Sequence of Sox2-HMG (His6 retained) K65A (P48431 other isoform, or with tags, fused parts or gaps K65A | K65A K65A): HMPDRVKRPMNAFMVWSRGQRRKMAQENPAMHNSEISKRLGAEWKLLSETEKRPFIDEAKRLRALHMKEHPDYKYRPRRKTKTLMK
# How it was run: as §1
# [45] = target: Sox2-HMG (His6 retained) H101A (Homo sapiens, UniProt P48431 38-121, H101A)
# Sequence of Sox2-HMG (His6 retained) H101A (P48431 other isoform, or with tags, fused parts or gaps H101A | H101A H101A): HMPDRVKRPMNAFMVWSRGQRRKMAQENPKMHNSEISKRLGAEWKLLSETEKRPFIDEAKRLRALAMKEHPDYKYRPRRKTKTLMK
# How it was run: as §1
# [46] = target: Sox2-HMG (His6 retained) P64A (Homo sapiens, UniProt P48431 38-121, P64A)
# Sequence of Sox2-HMG (His6 retained) P64A (P48431 other isoform, or with tags, fused parts or gaps P64A | P64A P64A): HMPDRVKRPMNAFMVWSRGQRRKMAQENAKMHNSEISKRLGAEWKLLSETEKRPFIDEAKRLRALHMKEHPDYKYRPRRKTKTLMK
# How it was run: as §1
# [47] = target: Sox2-HMG (His6 retained) M66A (Homo sapiens, UniProt P48431 38-121, M66A)
# Sequence of Sox2-HMG (His6 retained) M66A (P48431 other isoform, or with tags, fused parts or gaps M66A | M66A M66A): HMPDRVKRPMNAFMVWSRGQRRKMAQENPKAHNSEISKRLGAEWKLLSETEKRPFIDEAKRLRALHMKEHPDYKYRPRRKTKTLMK
# How it was run: as §1
# [48] = target: Sox2-HMG (His6 retained) H105A (Homo sapiens, UniProt P48431 38-121, H105A)
# Sequence of Sox2-HMG (His6 retained) H105A (P48431 other isoform, or with tags, fused parts or gaps H105A | H105A H105A): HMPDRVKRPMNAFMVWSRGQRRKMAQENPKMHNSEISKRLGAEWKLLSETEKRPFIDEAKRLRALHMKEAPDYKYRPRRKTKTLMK
# How it was run: as §1
# Sequence of Sox2-HMG (His6 retained) E78A (P48431 other isoform, or with tags, fused parts or gaps E78A | E78A E78A): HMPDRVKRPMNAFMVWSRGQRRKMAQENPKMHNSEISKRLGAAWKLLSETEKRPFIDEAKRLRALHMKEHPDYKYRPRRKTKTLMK
sequence,measurement,setting,value
CGCGCCTTTGTTCCCGGGT,binding signal,[1],2.2 ± 1 Kd(mutant)/Kd(WT)
same,binding signal,[2],1.4 ± 0.4 Kd(mutant)/Kd(WT)
same,binding signal,[3],1.1 ± 0.3 Kd(mutant)/Kd(WT)
same,binding signal,[4],1.1 ± 0.5 Kd(mutant)/Kd(WT)
same,binding signal,[5],2.4 ± 0.7 Kd(mutant)/Kd(WT)
same,binding signal,[6],2.8 ± 1.8 Kd(mutant)/Kd(WT)
same,binding signal,[7],1.4 ± 0.7 Kd(mutant)/Kd(WT)
same,binding signal,[8],2.9 ± 1.4 Kd(mutant)/Kd(WT)
same,binding signal,[9],5.8 ± 1 Kd(mutant)/Kd(WT)
same,binding signal,[10],0.7 ± 0.4 Kd(mutant)/Kd(WT)
same,binding signal,[11],9.3 ± 1.4 Kd(mutant)/Kd(WT)
same,binding signal,[12],490 ± 20 Kd(mutant)/Kd(WT)
same,binding signal,[13],0.6 ± 0.3 Kd(mutant)/Kd(WT)
same,binding signal,[14],6.1 ± 2.2 Kd(mutant)/Kd(WT)
same,binding signal,[15],1.1 ± 0.5 Kd(mutant)/Kd(WT)
same,binding signal,[16],1.6 ± 1.1 Kd(mutant)/Kd(WT)
same,binding signal,[17],2 ± 1.9 Kd(mutant)/Kd(WT)
same,binding signal,[18],17 ± 2.8 Kd(mutant)/Kd(WT)
same,binding signal,[19],0.9 ± 0.2 Kd(mutant)/Kd(WT)
same,binding signal,[20],3 ± 0.8 Kd(mutant)/Kd(WT)
same,binding signal,[21],1.6 ± 0.3 Kd(mutant)/Kd(WT)
same,binding signal,[22],1.1 ± 1.1 Kd(mutant)/Kd(WT)
same,binding signal,[23],420 ± 120 Kd(mutant)/Kd(WT)
same,binding signal,[24],0.7 ± 0.4 Kd(mutant)/Kd(WT)
same,binding signal,[25],0.6 ± 0.2 Kd(mutant)/Kd(WT)
same,binding signal,[26],1.3 ± 0.7 Kd(mutant)/Kd(WT)
same,binding signal,[27],3 ± 0.6 Kd(mutant)/Kd(WT)
same,binding signal,[28],0.8 ± 0.1 Kd(mutant)/Kd(WT)
same,binding signal,[29],0.7 ± 0.2 Kd(mutant)/Kd(WT)
same,binding signal,[30],0.6 ± 0.5 Kd(mutant)/Kd(WT)
same,binding signal,[31],2.8 ± 0.3 Kd(mutant)/Kd(WT)
same,binding signal,[32],30 ± 5.4 Kd(mutant)/Kd(WT)
same,binding signal,[33],190 ± 70 Kd(mutant)/Kd(WT)
same,binding signal,[34],2.8 ± 0.9 Kd(mutant)/Kd(WT)
same,binding signal,[35],7.5 ± 3.5 Kd(mutant)/Kd(WT)
same,binding signal,[36],1.4 ± 1.3 Kd(mutant)/Kd(WT)
same,binding signal,[37],3.2 ± 0.8 Kd(mutant)/Kd(WT)
same,binding signal,[38],8.5 ± 2.2 Kd(mutant)/Kd(WT)
same,binding signal,[39],0.8 ± 0.3 Kd(mutant)/Kd(WT)
same,binding signal,[40],0.8 ± 0.5 Kd(mutant)/Kd(WT)
same,binding signal,[41],1.1 ± 0.5 Kd(mutant)/Kd(WT)
same,binding signal,[42],2.7 ± 1.2 Kd(mutant)/Kd(WT)
same,binding signal,[43],15 ± 8.4 Kd(mutant)/Kd(WT)
same,binding signal,[44],8.5 ± 1 Kd(mutant)/Kd(WT)
same,binding signal,[45],1.9 ± 0.2 Kd(mutant)/Kd(WT)
same,binding signal,[46],2.6 ± 0.1 Kd(mutant)/Kd(WT)
same,binding signal,[47],1.8 ± 0.9 Kd(mutant)/Kd(WT)
same,binding signal,[48],1.7 ± 1.9 Kd(mutant)/Kd(WT)
